Measured values: PubChem BioAssay (EPA / NIEHS)
Inconclusive results are not listed. Calls of active or inactive are those of the source. Rule for the calls, unless noted: active = hit-call score of the fitted dose curve at least 0.9, where 1 is the maximum; inactive = score below 0.9.

Key:
[1] = target: Cellular tumor antigen p53 (Homo sapiens) (UniProt P04637); assay: TOX21_p53_BLA_p2_ratio: Tox21 HCT-116 p53 Agonism Beta-lactamase Assay, Ratio, Phase 2 (AID 2283592; active = hit-call score of the fitted dose curve at least 0.9, where 1 is the maximum)
Sequence of Cellular tumor antigen p53 (Homo sapiens) (P04637 whole entry, looked up): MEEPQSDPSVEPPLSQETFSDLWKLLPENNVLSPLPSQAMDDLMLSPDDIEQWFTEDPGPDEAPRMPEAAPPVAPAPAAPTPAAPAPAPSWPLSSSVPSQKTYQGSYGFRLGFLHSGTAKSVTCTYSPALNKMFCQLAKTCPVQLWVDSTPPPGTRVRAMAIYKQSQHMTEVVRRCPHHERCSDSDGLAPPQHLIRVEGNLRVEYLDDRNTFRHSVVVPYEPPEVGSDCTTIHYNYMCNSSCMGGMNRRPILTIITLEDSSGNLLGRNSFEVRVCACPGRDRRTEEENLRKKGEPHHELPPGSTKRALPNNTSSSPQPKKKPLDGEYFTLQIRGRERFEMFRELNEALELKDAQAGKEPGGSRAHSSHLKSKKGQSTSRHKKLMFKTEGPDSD
Summary of the method: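 Cleaved-to-uncleaved substrate ratio (460 vs 530 nm) measured in HCT116 cells with an inducible beta-lactamase reporter linked to p53 activity. Compounds incubated 16 h at 37C before 2 h room-temperature CCF4-AM loading.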

[2] = TOX21_p53_BLA_p3_viability: Viability Assessment in the Tox21 HCT-116 p53 Agonism Beta-lactamase Assay, Phase 3 (AID 2283593; active = hit-call score of the fitted dose curve at least 0.9, where 1 is the maximum;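 note: cells exposed to compound for 16 h before reading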)
Summary of the method: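 HCT116 cells, 4000/well, dosed 5 h after plating by pin transfer (217-fold dilution from DMSO stock) and incubated 16 h at 37C, 5% CO2. Viability read as ATP luminescence with CellTiter-Glo after 30 min at room temperature.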

[3] = target: Cellular tumor antigen p53 (Homo sapiens) (UniProt P04637); assay: TOX21_p53_BLA_p3_ratio: Tox21 HCT-116 p53 Agonism Beta-lactamase Assay, Ratio, Phase 3 (AID 2283596; active = hit-call score of the fitted dose curve at least 0.9, where 1 is the maximum)
Summary of the method: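 Cells were seeded at 4000/well, rested 5 h at 37C, then dosed with DMSO compound solutions (217-fold dilution) for 16 h. CCF4-AM substrate was loaded for 2 h at room temperature, and the 460/530 nm emission ratio was fitted for gain of signal versus DMSO.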

[4] = TOX21_p53_BLA_p4_viability: Viability Assessment in the Tox21 HCT-116 p53 Agonism Beta-lactamase Assay, Phase 4 (AID 2283597; active = hit-call score of the fitted dose curve at least 0.9, where 1 is the maximum;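 note: hits lower the luminescence signal meaning cytotoxicity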)
Summary of the method: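 Viability is taken as cellular ATP: after 16 h compound exposure of HCT116 cells and a 2 h room-temperature CCF4-AM substrate step, CellTiter-Glo reagent is added and luminescence is measured 30 min later.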

[5] = target: Cellular tumor antigen p53 (Homo sapiens) (UniProt P04637); assay: TOX21_p53_BLA_p5_ratio: Tox21 HCT-116 p53 Agonism Beta-lactamase Assay, Ratio, Phase 5 (AID 2283599; active = hit-call score of the fitted dose curve at least 0.9, where 1 is the maximum)
Summary of the method: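 HCT-116 p53-bla cells (4000/well) plated 5 h, dosed with compound (217-fold DMSO dilution) for 16 h at 37 C; CCF4-AM substrate 2 h at room temperature. Activity is the 460/530 nm emission ratio (405 nm excitation), fitted in gain-of-signal direction versus DMSO.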

[6] = TOX21_p53_BLA_p5_viability: Viability Assessment in the Tox21 HCT-116 p53 Agonism Beta-lactamase Assay, Phase 5 (AID 2283600; active = hit-call score of the fitted dose curve at least 0.9, where 1 is the maximum)
Summary of the method: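 Viability is taken from cellular ATP content, measured by luciferase luminescence in the same wells after the beta-lactamase ratio read. Cells are seeded at 4000 per well and exposed to DMSO-dissolved compounds, diluted 217-fold, for 16 h.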

[7] = target: Cellular tumor antigen p53 (Homo sapiens) (UniProt P04637); assay: TOX21_p53_BLA_p4_ratio: Tox21 HCT-116 p53 Agonism Beta-lactamase Assay, Ratio, Phase 4 (AID 2283601; active = hit-call score of the fitted dose curve at least 0.9, where 1 is the maximum)
Summary of the method: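 HCT-116 p53 beta-lactamase reporter cells (4000/well) preincubated 5 h, then compound (217-fold dilution of DMSO stock) for 16 h at 37C. CCF4-AM substrate added 2 h at room temperature; 460/530 nm emission ratio fitted upward versus DMSO.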

[8] = CCTE_Harrill_HTTr_Viability_MCF7: CCTE's 6-hour Cell Viability Assessment for the High-Throughput Transcriptomics (HTTr) Platform, in MCF-7 cells cultured in DMEM + 10% fetal bovine serum, Harrill Lab (AID 2284010)
Summary of the method: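 PI exclusion, high-content imaging; 8-pt dilution series, 6 h exposure; bidirectional fit vs DMSO (neg. ctrl/baseline); gain of signal = loss of membrane integrity.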

[9] = CCTE_Harrill_HTTr_Apoptosis_MCF7: CCTE's 6-hour Apoptosis Assessment for the High-Throughput Transcriptomics (HTTr) Platform, in MCF-7 cells cultured in DMEM + 10% fetal bovine serum, Harrill Lab (AID 2284011)
Summary of the method: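 Cells are dosed with test chemicals at eight concentrations and imaged 6 hours later for caspase-3/7 activity using a green fluorogenic detection reagent. Activity is fitted in both directions against DMSO controls.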

[10] = CCTE_Shafer_MEA_dev_firing_rate_mean: CCTE's Neural Network Formation Assay for Mean Firing Rate, Shafer Lab (AID 2284031)
Summary of the method: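 Read-out: spike count/recording length, averaged over active electrodes, then AUC across days 5, 7, 9, 12. Rat cortical cultures on MEA; continuous 12-day exposure, media and treatment renewed DIV 5, 9; DMSO baseline.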

[11] = CCTE_Shafer_MEA_dev_per_burst_spike_percent: CCTE's Neural Network Formation Assay for Percent of Spikes in a Burst, Shafer Lab (AID 2284032)
Summary of the method: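 Value is trapezoidal AUC over recordings on days 5, 7, 9 and 12 of the well-mean fraction of spikes falling in single-electrode bursts; rat cortical cultures exposed continuously from plating, treatment renewed DIV 5 and 9, fitted downward against DMSO.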

[12] = CCTE_Shafer_MEA_dev_active_electrodes_number: CCTE's Neural Network Formation Assay for Number of Active Electrodes, Shafer Lab (AID 2284040; active = hit-call score of the fitted dose curve at least 0.9, where 1 is the maximum)
Summary of the method: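 Developing rat cortical networks on MEAs, exposed DIV 0–12. Value is the AUC of active-electrode counts (≥5 spikes/min) from days 5, 7, 9, 12, relative to DMSO.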

[13] = CCTE_Shafer_MEA_dev_burst_rate: CCTE's Neural Network Formation Assay for Burst Rate, Shafer Lab (AID 2284042)
Summary of the method: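 Rat primary cortical cultures on PEI/laminin MEA; compound from plating, re-dosed at DIV 5, 9 media change. Single-electrode bursts/recording length, well mean of active electrodes; AUC over DIV 5–12 recordings; loss-of-signal vs DMSO.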

[14] = CCTE_Shafer_MEA_dev_per_burst_interspike_interval: CCTE's Neural Network Formation Assay for Burst Interspike Interval, Shafer Lab (AID 2284044)
Summary of the method: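 Developmental network-formation MEA in primary rat cortical cultures with exposure spanning days 0–12. Within-burst ISI is averaged per well and integrated across recording days by area under the curve, with DMSO as negative control baseline.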

[15] = CCTE_Shafer_MEA_dev_burst_duration_mean: CCTE's Neural Network Formation Assay for Mean Burst Duration, Shafer Lab (AID 2284045)
Summary of the method: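 Rat cortical cultures, 1.5 x 10^5 cells/well with laminin drop; continuous dosing days 0–12, media plus treatment refreshed DIV 5, 9. AxIS adaptive spike detection; mean single-electrode burst duration, AUC over four recordings, negative direction vs DMSO.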

[16] = CCTE_Shafer_MEA_dev_interburst_interval_mean: CCTE's Neural Network Formation Assay for Mean Interburst Interval, Shafer Lab (AID 2284046);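 note: well-mean interburst interval of bursting electrodes as AUC over four recording days; curve fitted for decrease in interburst interval relative to DMSO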
Summary of the method: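 Rat cortical neurons, 1.5 x 10^5 cells/well, 48-well MEA; compound from day 0 through DIV 12, media and treatment renewed DIV 5/9. Recordings DIV 5, 7, 9, 12; well-mean interburst interval → trapezoidal AUC, loss direction vs DMSO.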

[17] = CCTE_Shafer_MEA_dev_inter_network_spike_interval_mean: CCTE's Neural Network Formation Assay for Mean Inter-network Spike Interval, Shafer Lab (AID 2284047)
Summary of the method: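 Primary rat cortical neurons on PEI-coated 48-well MEAs (16 electrodes/well) were exposed from plating day 0 to DIV 12, with dosing renewed at DIV 5 and 9. Recordings at DIV 5, 7, 9, 12 were collapsed by trapezoidal AUC, loss-of-signal fit vs DMSO.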

[18] = CCTE_Shafer_MEA_dev_network_spike_number: CCTE's Neural Network Formation Assay for Number of Network Spikes, Shafer Lab (AID 2284048);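 note: synchronized bursts across electrodes counted on days 5 7 9 12 and integrated as AUC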
Summary of the method: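 Rat cortical primary cultures on 48-well MEA (16 electrodes/well); continuous exposure DIV 0–12, full medium and treatment exchange DIV 5, 9. Readout: network spike count, AxIS adaptive detection, recordings DIV 5/7/9/12 collapsed to AUC; loss-of-signal fit, DMSO baseline.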

[19] = CCTE_Shafer_MEA_dev_network_spike_peak: CCTE's Neural Network Formation Assay for Mean Number of Electrodes in Network Spike, Shafer Lab (AID 2284049)
Summary of the method: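 Network-spike peak electrode count from recordings on days 5, 7, 9 and 12 was combined as trapezoidal area under the curve. Rat cortical cultures were treated continuously from plating, with compound renewed at each feed (DIV 5, 9); fits versus DMSO.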

[20] = CCTE_Shafer_MEA_dev_spike_duration_mean: CCTE's Neural Network Formation Assay for Mean Spike Duration, Shafer Lab (AID 2284051);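 note: mean network spike duration pooled as area under curve over DIV 5 to 12 recordings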
Summary of the method: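 Rat cortical primary cultures, 48-well MEA (16 electrodes/well); compound from plating, renewed DIV 5, 9. Network spike duration (AxIS adaptive detector) recorded DIV 5/7/9/12, combined as trapezoidal AUC; loss direction vs DMSO.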

[21] = CCTE_Shafer_MEA_dev_network_spike_duration_std: CCTE's Neural Network Formation Assay for Standard Deviation of Network Spike Duration, Shafer Lab (AID 2284052);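 note: area under curve of spike duration SD across recording days 5 to 12; hits are decreases in network spike duration SD versus DMSO vehicle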
Summary of the method: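 Rat cortical cultures, 1.5 x 10^5 cells/well, exposed continuously from plating to DIV 12 with media/compound renewal at DIV 5, 9. Spontaneous activity recorded DIV 5/7/9/12, AxIS adaptive spike detector; AUC across days; negative direction vs DMSO.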

[22] = CCTE_Shafer_MEA_dev_per_network_spike_spike_number_mean: CCTE's Neural Network Formation Assay for Mean Number of Spikes in a Network Spike, Shafer Lab (AID 2284053)
Summary of the method: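 Rat cortical primary cultures on 48-well MEA; compound from day 0, re-dosed with full media change DIV 5, 9. Recorded DIV 5, 7, 9, 12; spikes in 0.05 s window at network-spike peak ÷ total network spikes; AUC; loss vs DMSO.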

[23] = CCTE_Shafer_MEA_dev_per_network_spike_spike_percent: CCTE's Neural Network Formation Assay for Percent of Spikes in a Network Spike, Shafer Lab (AID 2284054)
Summary of the method: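 Read-out: percent of spikes falling in a 0.05 s window at network-spike peak, from spontaneous MEA recordings on days 5, 7, 9 and 12; trapezoidal AUC; loss of signal versus DMSO. Rat cortical cultures, compound present throughout.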

[24] = UKN5_HCS_SBAD2_cell_viability: Viability Assessment in the University of Konstanz (UKN) Leist Lab Neurite Outgrowth Assay in human iPSC-derived immature Dorsal Root Ganglia Neurons (UKN5) (AID 2284056)
Summary of the method: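 iPSC-derived immature peripheral neurons (SBAD2) seeded on Matrigel with CHIR99021, SU5402 and DAPT, dosed 1 h later for 24 h. Viability from Hoechst H-33342 and calcein-AM live staining, high-content imaging; bidirectional fit versus DMSO.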

[25] = CCTE_Shafer_MEA_dev_LDH: CCTE's Lactate Dehydrogenase Assay for Cytotoxicity in the Neural Network Formation Assay, Shafer Lab (AID 2284068; active = hit-call score of the fitted dose curve at least 0.9, where 1 is the maximum;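 note: exposure for twelve days from plating with re-dosing on DIV 5 and 9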)
Summary of the method: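 Rat cortical primary neurons, MEA culture; dosing day 0–12, full medium plus compound exchange DIV 5, 9. Read-out: LDH enzyme activity, spectrophotometric. DMSO = negative control/baseline; signal loss → cytotoxicity.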

[26] = UKN5_HCS_SBAD2_neurite_outgrowth: University of Konstanz (UKN) Leist Lab Neurite Outgrowth Assay in human iPSC-derived immature Dorsal Root Ganglia Neurons (UKN5) (AID 2284070); conditions: actives raise or lower the signal
Summary of the method: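 Cryopreserved SBAD2 peripheral neurons were seeded at 100.000 cells/cm2 in N2-S/KSR medium containing CHIR99021, SU5402 and DAPT, then exposed to compounds for 24 h. Neurite area from calcein-AM high-content imaging was fitted bidirectionally against DMSO.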

[27] = CCTE_Shafer_MEA_dev_AB: CCTE's Alamar Blue Assay for Cytotoxicity in the Neural Network Formation Assay, Shafer Lab (AID 2284083; active = hit-call score of the fitted dose curve at least 0.9, where 1 is the maximum;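 note: resazurin reduction fluorescence as viability of cultured neurons; twelve days of exposure from plating with re-dosing on DIV 5 and 9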)
Summary of the method: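 Rat cortical primary cultures, 1.5 x 10^5 cells/well on MEA; continuous compound exposure over 12 days of network development, re-dosed with full medium change DIV 5 and 9. Alamar Blue fluorescence; loss of signal = cytotoxicity vs DMSO baseline.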

[28] = CCTE_Shafer_MEA_dev_mutual_information_norm: CCTE's Neural Network Formation Assay for Mutual Information Normalization, Shafer Lab (AID 2284091)
Summary of the method: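 Neurons from rat cortex were seeded at 1.5 x 10^5 cells/well onto PEI-coated MEAs in a laminin drop, then exposed to compound from day 0 for twelve days. Network recordings on four days gave mutual information, summarised by AUC relative to DMSO.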

Measured: outcome

C[C@@H]1C[C@H]2[C@@H]3CCC4=CC(=O)C=C[C@]4(C)[C@@]3(F)[C@@H](O)C[C@]2(C)[C@@]1(O)C(=O)CO
inactive: all assays above
